Compound activity deposited in PubChem BioAssay by several laboratories.
Hsp70 activator – Hsp70 transcriptional activators, primary screen, cell-based, HeLa, Hsp70 promoter luciferase, luminescence, 10 µM | activation, % at 10 µM | actives 0.04% (n = 200,000) | HeLa Hsp70 promoter luciferase reporter; scaled: vehicle 0, proteasome-inhibitor control 100%;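 active = activation above the mean across all tested compounds plus 3 SD, cutoff set per campaign, cut at about 5.5% in these data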
S1P4 antagonist – S1P4 receptor antagonists, primary screen, cell-based; S1P4-expressing cells, antagonist mode, reporter read-out; inhibition, % at 4.98 µM; actives 0.26% (n = 220,000); in the data active = inhibition above about 29%
Target sequence (O95977 whole entry, looked up): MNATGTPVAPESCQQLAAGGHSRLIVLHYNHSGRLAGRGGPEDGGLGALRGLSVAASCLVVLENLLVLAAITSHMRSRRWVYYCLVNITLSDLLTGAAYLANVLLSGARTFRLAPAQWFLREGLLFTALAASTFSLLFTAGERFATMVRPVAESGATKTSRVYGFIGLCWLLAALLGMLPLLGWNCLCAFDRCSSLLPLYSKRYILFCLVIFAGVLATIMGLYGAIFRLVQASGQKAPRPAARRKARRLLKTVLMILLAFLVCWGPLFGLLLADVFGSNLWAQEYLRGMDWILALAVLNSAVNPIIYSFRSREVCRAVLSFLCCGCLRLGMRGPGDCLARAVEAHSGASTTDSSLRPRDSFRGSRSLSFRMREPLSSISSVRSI
CHOP inh – inhibitors of CHOP promoter induction, primary screen, cell-based, unfolded protein response, luciferase reporter. CHO-K1 CHOP-promoter luciferase, tunicamycin-induced, 15-18 h. inhibition, % at 10 µM. actives 3.8% (n = 220,000). AID 2732, 2010;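 active = compounds that reduced the stress-induced luciferase reporter signal by more than about 70% of percent inhibition, limit read from the data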
S1P4 ag – S1P4 receptor agonists, primary screen, cell-based. Sphingosine 1-phosphate receptor 4 (Homo sapiens), O95977. S1P4-expressing cell line, agonist reporter assay. activation, % at 4.98 µM. actives 0.35% (n = 220,000). AID 1509, 2009; in the data active = activation above about 11%
S1P4 antag cf – S1P4 receptor antagonists, human, confirmation, cell-based | shares compounds with S1P4 antagonist | S1P4-expressing cell line, antagonist mode, reporter read-out | inhibition, % at 4.98 µM | actives 71% (n = 520) | AID 1524, 2009; in the data active = inhibition above about 30%
S1P1 antagonist – S1P1 receptor antagonists, human, counter-screen for S1P4 antagonist project, cell-based; inhibition, % at 4.98 µM; cell-based S1P1 antagonist counterscreen, inhibition; shares compounds with S1P4 antagonist; actives 37% (n = 520); in the data active = inhibition above about 40%;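 note: receptor stimulated with S1P near its EC80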
CHOP confirm – retest of CHOP induction inhibitors, confirmation, cell-based. shares compounds with CHOP inh. inhibition, % at 10 µM. actives 45% (n = 2,100). CHO-CHOP promoter luciferase reporter, tunicamycin-induced, luminescence. AID 504437, 2011;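 active = mean of three repeat readings of reporter signal inhibition above a set limit, cut at about 70% in these data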
Numbers stand for hits; - = inactive; . = no result given. An excerpt weighted towards active compounds, which were near 4.2% of everything screened.

SMILES	Hsp70 activator	S1P4 antagonist	CHOP inh	S1P4 ag	S1P4 antag cf	S1P1 antagonist	others
Cc1ccc(NC(=O)C(=O)NCC2CCCO2)cc1 (stereo unspecified)	-	79	-	-	-	-
CCCS(=O)(=O)c1nnnn1-c1cccc(OC)c1	-	38	.	-	111	-
COc1cccc(Oc2ccc(N/C=C/C(=O)C(C)(C)C)cc2)c1	-	-	-	-	.	.
O=[N+]([O-])c1ccc(Sc2cccc[n+]2[O-])c2nonc12	.	91	108	-	114	-
O=C(/C=C/c1cccc(Cl)c1)c1nc2ccccc2[nH]1	-	56	102	-	104	-	CHOP confirm=-
O=[N+]([O-])c1ccc(Cl)c(C2Nc3cccc4cccc(c34)N2)c1	-	59	-	-	-	-
O=C(NC1CCCC1)C(c1ccncc1)N(Cc1ccco1)C(=O)c1ccc(-c2ccccc2)[nH]1 (stereo unspecified)	-	47	-	-	-	-
CN1Cc2c(N3CCOCC3)nc3sc(C(=O)c4ccc(Br)cc4)c(N)c3c2CC1(C)C	.	43	-	-	57	58
Cc1nc(N2CCN(Cc3ccccc3)CC2)nc2c1C(=O)CCC2	-	-	-	-	.	.
Cn1c(N)c(C(=O)Nc2ccccc2F)sc1=S	.	-	-	-	.	.
Cc1cc(N2CCN(C(=O)c3ccco3)CC2)n2nc(C)c(-c3ccccc3)c2n1	-	-	-	-	.	.
O=C(Nc1cccc2ccccc12)/C(Cl)=C/c1ccccc1	-	61	-	-	68	-
COc1ccc(C)cc1NC(=O)CN1CCN(S(=O)(=O)c2ccc(C(C)C)cc2)CC1	-	-	-	-	.	.
C/C(=C\C(=S)Nc1ccccc1)Nc1cccc2ccccc12	-	-	-	-	.	.
CCOc1ccc(-c2nc(-c3ccccc3)no2)cc1OCC	-	78	-	-	-	-
CCOc1cccc(NC(=O)CSc2nncn2N)c1	-	-	-	-	.	.
Cc1ccc(S(=O)(=O)N(C)c2ccc(C(=O)N3CCC(C(N)=O)CC3)cc2)cc1	-	-	-	-	.	.
CCOC(=O)CCS(=O)(=O)c1nc(-c2ccccc2)cc(C(F)(F)F)n1	-	84	.	-	114	52	CHOP confirm=136
O=C(Oc1ccc(Br)cc1C(=O)/C=C/c1ccccc1F)c1ccco1	-	41	.	-	94	-
COc1cc(N)ccc1NC(=O)c1cccs1	-	-	-	-	.	.
CCOC(=O)C(=Cc1ccc(Br)cc1)C(=O)OCC	.	90	105	-	115	-
NC(=O)NOCc1cccc(Cl)c1	-	-	-	-	.	.
O=C(Nc1nc(=O)c2ccccc2s1)c1ccccc1	-	36	-	-	-	-
CCCCOc1ccccc1C(=O)NCCCC(=O)O	-	35	-	-	-	-
CCN(CC)c1ccc(/C=C/c2cc(-c3ccccc3)c3ccccc3n2)cc1	.	46	-	-	91	104
SMILES	Hsp70 activator	S1P4 antagonist	CHOP inh	S1P4 ag	S1P4 antag cf	S1P1 antagonist	others
CC(C)(C)C(=O)Cn1ncc(Cl)c(Cl)c1=O	-	53	-	-	78	-
O=C(Nc1cccc(S(=O)(=O)N2CCCCC2)c1)c1ccc([N+](=O)[O-])o1	-	54	-	-	95	-
Brc1ccc(C2Nc3cccc4cccc(c34)N2)o1	-	-	-	-	.	.
Cc1ccc(C(=O)COC(=O)c2cnccn2)cc1C	-	-	-	-	.	.
CCOC(=O)NC(NCc1ccccc1)(C(F)(F)F)C(F)(F)F	-	-	-	-	.	.
Cc1cc(C)c2nc(N3CCC(C(=O)N4CCN(C(=O)c5ccco5)CC4)CC3)sc2c1	-	-	-	-	.	.
Cc1ccc(C(=O)NC(C#N)=C(Cl)Cl)cc1	-	60	80	-	110	-
Cc1onc(-c2ccccc2)c1NC(=O)Nc1c(-c2ccccc2)noc1C	-	-	-	-	.	.
Cc1ccc(/C=N/Nc2ccc3c(C(F)(F)F)cc(C(F)(F)F)nc3n2)cc1	-	-	-	-	.	.
COc1cc(NC(=O)c2cc(C(C)C)on2)c(OC)cc1Cl	-	-	-	-	.	.
COc1cc(NC(=O)C/C(C)=N/NC(=O)C(=O)NCCO)c(OC)cc1Cl	.	-	-	-	.	.
COC(=O)c1cccc(NC(=O)CC2NCCNC2=O)c1 (stereo unspecified)	.	-	-	-	.	.
COc1ccccc1Nc1ncnc2c1cnn2-c1cccc(C)c1	-	-	-	-	.	.
CC(=O)N1c2c(cc(Br)cc2S(=O)(=O)Nc2c(C)n(C)n(-c3ccccc3)c2=O)CC1C (stereo unspecified)	-	-	-	-	.	.
Fc1c(F)c(F)c(/C=N/NC(=S)Nc2cccnc2)c(F)c1F	-	40	-	-	66	-
Cc1cc(N2CCN(C)CC2)nc2ccc(NC(=S)N3CCN(c4cccc(Cl)c4)CC3)cc12	-	-	-	-	.	.
O=c1c2cccnc2n(-c2ccccc2)n1Cc1c(Cl)cccc1Cl	-	-	-	-	.	.
COc1ccc(Nc2cc(C)c3ccc(O)cc3n2)cc1	.	88	-	-	65	-
N#Cc1ccc(/C=C/C(=O)c2ccccc2)cc1	.	86	-	-	90	-
COc1ccc2c(c1)c(/C=N/Nc1nc3ccccc3[nH]1)c(C)n2C	.	32	-	-	-	-
O=C1CN(C(=O)Cn2ncc(Cl)c(Cl)c2=O)c2ccccc2N1	-	38	92	-	117	69
CC(=O)n1cc(N(C(=O)CCl)c2ccc(Cl)cc2)c2ccccc21	.	60	107	-	115	41
CC(C)(C)c1cc(-c2ccccc2)n[nH]1	.	-	-	-	.	.
COC(CNC(=O)c1ccc2c3c(onc13)-c1ccccc1C2=O)OC	.	37	-	-	114	-
CC(C)N1CCC2(CC1)Oc1ccc(Br)cc1C1CC(c3cccnc3)=NN12 (stereo unspecified)	.	32	-	-	-	-
COc1cccc(-n2nc(C#N)c(Cl)cc2=O)c1	-	94	107	-	104	-	CHOP confirm=-
Cc1ccc(-c2nc(C=Nc3ccc(O)cc3)c(O)o2)cc1	-	31	-	-	43	-
Cc1ccc(-c2cc(C(=O)N3N=C(C(F)F)CC3(O)C(F)F)c3ccccc3n2)cc1C (stereo unspecified)	-	-	-	-	.	.
CC1(C)O[C@@H]2C[C@H]3[C@@H]4C[C@H](F)C5=CC(=O)CC[C@]5(C)[C@H]4[C@@H](O)C[C@]3(C)[C@]2(C(=O)CO)O1	-	59	-	-	-	-
CCOc1ccc(C(=O)Nc2ccc(NC(=O)c3ccco3)c(Cl)c2)cc1Br	-	-	-	-	.	.
